# Target: T1, v3.1_PPR13 (Artificial Sequence)
# T1 chain: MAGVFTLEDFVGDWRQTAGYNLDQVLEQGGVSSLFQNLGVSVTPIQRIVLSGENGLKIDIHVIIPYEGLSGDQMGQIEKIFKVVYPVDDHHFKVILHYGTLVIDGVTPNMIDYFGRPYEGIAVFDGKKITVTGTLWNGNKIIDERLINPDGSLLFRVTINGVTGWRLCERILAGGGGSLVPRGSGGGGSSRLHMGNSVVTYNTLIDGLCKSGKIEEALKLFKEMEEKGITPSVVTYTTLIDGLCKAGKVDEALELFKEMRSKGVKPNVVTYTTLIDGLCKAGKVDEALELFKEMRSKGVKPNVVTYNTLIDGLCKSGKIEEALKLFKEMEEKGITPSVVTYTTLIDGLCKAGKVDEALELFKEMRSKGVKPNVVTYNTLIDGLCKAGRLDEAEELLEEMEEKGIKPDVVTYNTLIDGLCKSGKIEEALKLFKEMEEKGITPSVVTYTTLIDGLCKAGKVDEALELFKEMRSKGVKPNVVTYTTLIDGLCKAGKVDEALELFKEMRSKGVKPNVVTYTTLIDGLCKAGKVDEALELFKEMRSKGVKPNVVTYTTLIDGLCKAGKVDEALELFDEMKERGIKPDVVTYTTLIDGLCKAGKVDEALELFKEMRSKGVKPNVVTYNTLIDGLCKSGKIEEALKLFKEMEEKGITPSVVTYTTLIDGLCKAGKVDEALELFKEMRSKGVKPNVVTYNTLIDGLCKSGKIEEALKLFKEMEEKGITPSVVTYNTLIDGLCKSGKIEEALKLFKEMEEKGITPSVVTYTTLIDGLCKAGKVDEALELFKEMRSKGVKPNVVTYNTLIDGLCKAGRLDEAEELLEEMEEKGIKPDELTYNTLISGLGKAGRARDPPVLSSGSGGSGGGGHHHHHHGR
# Assay: RPB-ELISA
# Details: tags: N-terminal luciferase, C-terminal 6xHis; label: 5'-biotin; ssRNA
# Experimental: RNA probes consisting of a designed 30-base sequence containing 18 bases of the target sequence and modified by biotinylation at the 5′ end (RNA_1, RNA_2, RNA_3, RNA_4, and RNA_5, SEQ ID NOS: 61 to 65) were synthesized (Grainer). To a streptavidin-coated plate (Thermo fisher), the 5′-end biotinylated RNA probes were added, reaction was allowed at room temperature for 30 minutes, and the plate was washed with a lysis buffer (20 mM Tris-HCl, pH 7.6, 150 mM NaCl, 5 mM MgCl₂, 0.5% NP-40, 1 mM DTT, 0.1% BSA). For background measurement, wells to which RNA was not added, but 100 μL of the lysis buffer, 1 μL of 100 mM DTT, and 1 μL of 40 unit/4 RNase inhibitor (Takara, 2313A) were added were also prepared. Then, 200 μL of a blocking buffer (20 mM Tris-HCl, pH 7.6, 150 mM NaCl, 5 mM MgCl₂, 0.5% NP-40, 1 mM DTT, 1% BSA) was added, and the plate surface was blocked at room temperature for 30 minutes. Then, 100 μL of E. coli lysate containing luciferase-fused PPR protein having a luminescence level of 1.5×10⁸ LU/μL was added to each well, and the binding reaction was allowed at room temperature for 30 minutes. The well was washed 5 times with 200 μL of a washing buffer (20 mM Tris-HCl, pH 7.6, 150 mM NaCl, 5 mM MgCl₂, 0.5% NP-40, 1 mM DTT). […] The background (luminescence signal value obtained with adding the PPR protein and without adding RNA) was subtracted from the luminescences of the samples to which a solution containing each RNA and PPR protein was added, and the obtained values were used as the binding powers between the PPR protein and RNA.
# By using the V3.1 motif, PPR proteins for the same 23 kinds of target sequences were similarly prepared (SEQ ID NOS: 411 to 433 for the nucleotide sequences, and SEQ ID NOS: 434 to 456 for the amino acid sequences), and bindings of all the combinations were analyzed by using RPB-ELISA. The experimental method was the same as that used in Example 3.
row,Sequence,binding signal
1,GGUUAGAGAUACAGUGUG,20.6 log2 luminescence

# From patent publication US20220289795, “EFFICIENT METHOD FOR PREPARING PPR PROTEIN AND USE OF THE SAME” (EditForce, Inc., published 2022)
